Results taken from PubChem BioAssay (NCATS).
Inconclusive results are not listed. Where a call stands in place of a potency, no number is given. The source made the active and inactive calls. The call rests on the fitted dose curve.

molecular target: Nucleoprotein (Lymphocytic choriomeningitis virus (strain Armstrong)) (UniProt P09992); assay: qHTS for Inhibitors of the Functional Ribonucleoprotein Complex (vRNP) of Lymphocytic Choriomeningitis Arenaviruses (LCMV): LCMV Primary Screen - GLuc reporter signal (AID 1347086); conditions: LCMV minigenome vRNP cell assay, Gaussia luciferase reporter; series mostly up to 57.5 µM; further: nearly all actives have a fitted effect of over 70% in size
Sequence (P09992 whole entry, looked up): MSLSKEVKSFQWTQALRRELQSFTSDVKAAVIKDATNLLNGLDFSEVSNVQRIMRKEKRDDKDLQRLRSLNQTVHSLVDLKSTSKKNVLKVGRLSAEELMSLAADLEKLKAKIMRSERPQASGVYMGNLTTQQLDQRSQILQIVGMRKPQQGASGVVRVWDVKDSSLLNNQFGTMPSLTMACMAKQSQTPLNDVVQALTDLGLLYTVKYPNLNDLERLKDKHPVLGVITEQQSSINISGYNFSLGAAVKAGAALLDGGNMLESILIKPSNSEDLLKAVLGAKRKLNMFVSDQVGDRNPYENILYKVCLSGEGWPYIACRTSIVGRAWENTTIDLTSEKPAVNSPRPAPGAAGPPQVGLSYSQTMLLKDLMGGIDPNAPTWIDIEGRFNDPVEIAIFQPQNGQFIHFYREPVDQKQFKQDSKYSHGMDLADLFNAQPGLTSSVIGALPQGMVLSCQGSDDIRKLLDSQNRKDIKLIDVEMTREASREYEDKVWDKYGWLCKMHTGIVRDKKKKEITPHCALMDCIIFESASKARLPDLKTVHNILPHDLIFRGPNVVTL
Potency means the concentration at half of the fitted maximal effect.

Structure (SMILES) | Potency
CC(=O)c1c(O)cc(O)cc1O | inactive
CC(C)(O)C1CC[C@@]2(C)C3CCC4[C@@]5(C)CCCC(C)(C)C5C(O)C[C@]4(C)[C@]3(C)CC[C@@H]12 (stereo not given in full) | inactive
O=C(CCc1ccc(O)cc1)c1c(O)cc(O)cc1O[C@@H]1O[C@H](CO)[C@H](O)[C@H](O)[C@H]1O | inactive
CC1=CC(=O)CCC1 | inactive
c1ccc2nc(-c3ccc4c(c3)OCO4)ccc2c1 | inactive
CC(C)CCCC(=O)O | inactive
CC(C)c1noc(N2CCC(COc3ccc(-c4ccc(S(C)(=O)=O)cc4)nc3)CC2)n1 | inactive
CCCCCCC[C@@H](C/C=C/CCC(=O)N(C)C/C(=C/Cl)C/C(=C\C(=O)N1CC(OC)=CC1=O)OC)OC | inactive
COc1cc2c(cc1OC)C1Cc3ccc(OC)c(OC)c3C[N+]1([O-])CC2 (stereo not given) | inactive
C=C(C)[C@]12C[C@@H](C)[C@@]34O[C@](Cc5ccccc5)(O[C@@H]1[C@@H]3C=C(COC(=O)Cc1ccc(O)c(OC)c1)C[C@]1(O)C(=O)C(C)=C[C@@H]41)O2 | inactive
COc1cc2c3c(c1OC)C1(C=CC(=O)C=C1)CC3N(C(C)=O)CC2 (stereo not given) | inactive
NC(=O)Nc1ccc(Cl)c(Cl)c1 | inactive
COC(=O)c1ccccc1-n1c(C)nc2ccccc2c1=O | inactive
O=C(CO)c1c[nH]c2ccccc12 | inactive
CCC1(CC)C(=O)NC(=O)N(c2ccccc2)C1=O | inactive
CCCC(=O)OCCC(C)CCC=C(C)C (stereo not given) | inactive
CC1=CCCC(C)(C)C12CCC(C)O2 (stereo not given) | inactive
CCOC(=O)[C@H](CCc1ccccc1)N[C@@H](C)C(=O)N1CCCC1C(=O)O (stereo not given in full) | inactive
C=C1C(O)C[C@H]2C(=C)CCC3[C@H](OC(=O)[C@]3(O)CO)[C@@H]12 (stereo not given in full) | inactive
Cc1ccc(-c2ccccc2)cc1 | inactive
NC1(C(=O)N[C@@H](CCO)c2ccc(Cl)cc2)CCN(c2ncnc3[nH]ccc23)CC1 | 1720 nM (active)
Oc1ccc(C=Cc2cc(O)cc(O)c2)cc1 | inactive
COc1cc(-c2cc(=O)c3c(O)cc(O)cc3o2)ccc1O | inactive
COc1cc2oc(=O)ccc2c(OC)c1CC(O)C(C)(C)O (stereo not given) | inactive
COc1c2c(cc(O)c1C(C)=O)OC(C)(C)C=C2 | inactive
C=C(C)[C@H]1CC=C(CO)CC1 | inactive
CCOC(=O)CC(C)C | inactive
C=C1[C@H](n2cnc3c(=O)[nH]c(N)nc32)C[C@H](O)[C@H]1CO | inactive
SC1CCCC1 | inactive
CC1=C(O)C(=O)OC1C (stereo not given) | inactive
